M1 ag parental: nonselective activator or artifact in parental CHO-K1 cells; 360,000 compounds, 0.48% hits; Fluo-8 calcium fluorescence; scaled to maximal ATP response, vehicle zero; activation, % at 3 µM; AID 602248; in the data active = activation above about 15%;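 note: untransfected CHO-K1 host cells lacking M1 receptor as counterscreen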
M1 ag: human M1 muscarinic receptor agonism; P11229; CHO-K1 hM1, Fluo-8 calcium fluorescence, agonist mode; 0% DMSO, 100% acetylcholine EC100; activation, % at 3 µM; 360,000 compounds, 0.33% hits;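 active = activation above the run's mean compound activation plus 3 SD, cut at about 16% in these data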;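 note: peak over basal fluorescence ratio within a 140 s kinetic read after compound addition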
Target sequence (P11229 whole entry, looked up): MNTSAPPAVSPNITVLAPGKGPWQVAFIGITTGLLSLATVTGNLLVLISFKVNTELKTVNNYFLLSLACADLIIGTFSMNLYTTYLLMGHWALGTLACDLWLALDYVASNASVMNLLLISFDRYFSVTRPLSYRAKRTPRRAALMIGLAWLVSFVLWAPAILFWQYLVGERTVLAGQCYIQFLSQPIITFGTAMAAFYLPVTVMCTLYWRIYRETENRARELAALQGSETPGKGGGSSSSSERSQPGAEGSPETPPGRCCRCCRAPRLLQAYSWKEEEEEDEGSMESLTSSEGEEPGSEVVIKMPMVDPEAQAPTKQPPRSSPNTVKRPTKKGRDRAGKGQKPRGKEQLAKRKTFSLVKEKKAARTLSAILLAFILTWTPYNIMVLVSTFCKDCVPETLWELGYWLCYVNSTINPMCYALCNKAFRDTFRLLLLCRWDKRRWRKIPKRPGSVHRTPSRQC
CHO-K1 Ca antag: counter-screen for M1 antagonists: effect in parental CHO-K1 cells; ATP-induced calcium, Fluo-8 fluorescence; inhibition, % at 3 µM; 360,000 compounds, 0.6% hits;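 active = inhibition above a per-plate cutoff, the plate's mean sample inhibition plus 3 SD, cut at about 24% in these data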;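 note: 0% = DMSO plus EC80 ATP and 100% = DMSO alone without ATP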
M1 PAM parental: nonselective activator or artifact in parental CHO-K1 calcium assay. activation, % at 3 µM. 360,000 compounds, 0.02% hits. ATP EC20, Fluo-8 calcium fluorescence; 0% at ATP EC20, 100% at ATP max;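 active = activation above the run cutoff, the mean activation of all test compounds plus 3 SD, cut at about 40% in these data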;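 note: peak over basal fluorescence ratio in a 140 s read after ATP addition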
M1 PAM: human CHRM1 positive allosteric modulation; CHO-K1 hM1, Fluo-8 calcium fluorescence, ACh EC20; 0% = ACh EC20, 100% = maximal ACh; activation, % at 3 µM; 360,000 compounds, 0.088% hits; AID 588819; in the data active = activation above about 19%, passing the limit was not always enough
CHRM1 antagonist: human CHRM1 antagonism; P11229; CHO-K1 hM1, Fluo-8 calcium fluorescence, ACh EC80 antagonist; inhibition, % at 3 µM; 360,000 compounds, 1.3% hits;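 active = percent inhibition above its own plate's cutoff, namely the mean of that plate's compound wells plus 3 SD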;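 note: peak over basal fluorescence ratio during 140 s after agonist addition; 0% = ACh EC80 plus DMSO and 100% = DMSO alone without agonist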
* marks the source's active call; other numbers are inactive results. Rows were chosen to be rich in hits. Some 2.3% of all compounds tested hit in one or more screens of this group.

`COc1ccc(CCNC(=O)CCS(=O)(=O)c2ccc3c(c2)NC(=O)CO3)cc1OC` gave M1 ag parental 0, M1 ag -2, CHO-K1 Ca antag -7, M1 PAM parental 3, M1 PAM 7 and CHRM1 antagonist -12.
Screening CC(C)c1nnc(NC(=O)CCC(=O)N2CCN(C3CCCCC3)CC2)s1 returned M1 ag parental 1, M1 ag 22*, CHO-K1 Ca antag -11, M1 PAM parental 2, M1 PAM -12 and CHRM1 antagonist 9.
Screening COc1ccc(C[C@H]2CN3C(=NC[C@H]3C)N2CCNC(=O)c2ccc(C)c(Br)c2)cc1 returned M1 ag parental 1, M1 ag -11, CHO-K1 Ca antag -8, M1 PAM parental 18, M1 PAM -33 and CHRM1 antagonist 76*.
`COc1ccc(-c2nc3c4ccccc4ccn3c2Cc2ccsc2)cc1OC` gave M1 ag parental 0, M1 ag -8, CHO-K1 Ca antag 24*, M1 PAM parental -11, M1 PAM -15 and CHRM1 antagonist 18.
For C[C@@H]1CN([C@@H](C)CO)C(=O)c2cc(Br)cnc2O[C@H]1CN(C)C(=O)CCN1CCCCC1 the results were M1 ag parental 0, M1 ag -11, CHO-K1 Ca antag 7, M1 PAM parental -11, M1 PAM -10 and CHRM1 antagonist 9.
Cc1cccnc1CN1CCN(C(=O)c2cc(COc3ccc4ncccc4c3)on2)CC1 was read as M1 ag parental 15, M1 ag -3, CHO-K1 Ca antag 18, M1 PAM parental 4, M1 PAM -4 and CHRM1 antagonist 18.
`CC(C)(C)NC(=O)c1nn(Cc2ccccc2)c(=O)c2ccccc12` gave M1 ag parental 2, M1 ag -8, CHO-K1 Ca antag -15, M1 PAM parental 15, M1 PAM 5 and CHRM1 antagonist -4.
Screening COc1ccc(-c2csc(N(CCCN3CCOCC3)C(=O)c3ccco3)n2)cc1 returned M1 ag parental 3, M1 ag -3, CHO-K1 Ca antag 6, M1 PAM parental -4, M1 PAM -9 and CHRM1 antagonist 42*.
Screening CCOC(=O)CCS(=O)(=O)c1ccc(-c2ccc(S(=O)(=O)CCC(=O)OCC)cc2)cc1 returned M1 ag parental 2, M1 ag 0, CHO-K1 Ca antag -26, M1 PAM parental 14, M1 PAM 3 and CHRM1 antagonist -12.
For O=C(COC(=O)c1ccc(Br)o1)Nc1ccc2c(c1)OCCO2 the results were M1 ag parental 0, M1 ag 0, CHO-K1 Ca antag -12, M1 PAM parental 4, M1 PAM 27* and CHRM1 antagonist -20.
For Cc1noc(/C=C/c2ccco2)c1S(=O)(=O)N1CCC(C(=O)NC(C)c2ccccc2)CC1 (stereo unspecified) the results were M1 ag parental 0, M1 ag -5, CHO-K1 Ca antag 23, M1 PAM parental -3, M1 PAM 9 and CHRM1 antagonist -11.
N#Cc1ccc(OCC(=O)N2CCCC2=O)cc1 was read as M1 ag parental 0, M1 ag -2, CHO-K1 Ca antag 1, M1 PAM parental -3, M1 PAM 0 and CHRM1 antagonist 10.
`CC(C(=O)c1ccc(-c2ccccc2)cc1)[n+]1ccccc1` (stereo unspecified) gave M1 ag parental 0, M1 ag -5, CHO-K1 Ca antag -5, M1 PAM parental 7, M1 PAM -8 and CHRM1 antagonist -8.
`Cc1cc(NC(=O)CSc2nnnn2-c2ccccc2C)no1` gave M1 ag parental 0, M1 ag -1, CHO-K1 Ca antag 14, M1 PAM parental -20, M1 PAM -13 and CHRM1 antagonist 28*.
`Nc1ccc(S(=O)(=O)N2CCCC2)cc1` gave M1 ag parental 1, M1 ag -5, CHO-K1 Ca antag -3, M1 PAM parental 14, M1 PAM 2 and CHRM1 antagonist -6.
Screening Fc1ccc(NC(=S)NCCc2ccc(Cl)cc2)cc1 returned M1 ag parental 7, M1 ag -1, CHO-K1 Ca antag 5, M1 PAM parental 11, M1 PAM -8 and CHRM1 antagonist 10.
`NC(=O)c1nsc(C(=O)N(c2cccc(F)c2)C(C(=O)NCC2CCCO2)c2cccs2)c1N` (stereo unspecified) gave M1 ag parental 16*, M1 ag -6, CHO-K1 Ca antag 4, M1 PAM parental 19, M1 PAM -7 and CHRM1 antagonist 9.
Screening COc1ccc(NC(=O)Nc2ccc([N+](=O)[O-])cc2)cn1 returned M1 ag parental 16*, M1 ag 8, CHO-K1 Ca antag 18, M1 PAM parental -15, M1 PAM -5 and CHRM1 antagonist 23.
For CCC1(c2ccc(F)cc2)NC(=O)N(CC(=O)Nc2cccnc2Cl)C1=O (stereo unspecified) the results were M1 ag parental 9, M1 ag 17*, CHO-K1 Ca antag -3, M1 PAM parental -28, M1 PAM 6 and CHRM1 antagonist -5.
For COc1cc(/C=N\n2nnnc2N)ccc1OCc1ccc(F)cc1 the results were M1 ag parental 1, M1 ag -1, CHO-K1 Ca antag 11, M1 PAM parental -7, M1 PAM -17 and CHRM1 antagonist active.
`O=C1CCCCc2sc(Br)c([N+](=O)[O-])c2N1` gave M1 ag parental 1, M1 ag -3, CHO-K1 Ca antag -11, M1 PAM parental 18, M1 PAM 5 and CHRM1 antagonist -4.
`CCOC(=O)[C@]12CCC=C1N(Cc1ccc(Cl)cc1Cl)C(=O)[C@H](CC(=O)NCc1ccccc1)C2` gave M1 ag parental 0, CHO-K1 Ca antag -14 and M1 PAM parental 15.
For O=C(O)CC(SCC(=O)Nc1ccc(Cl)c(S(=O)(=O)N2CCOCC2)c1)C(=O)O (stereo unspecified) the results were M1 ag parental 0, M1 ag -5, CHO-K1 Ca antag -11, M1 PAM parental 4, M1 PAM -4 and CHRM1 antagonist -2.
Screening N#Cc1c(NC(=O)CSc2nc(N)cc(=O)[nH]2)sc2c1CCCC2 returned M1 ag parental 0, M1 ag -1, CHO-K1 Ca antag 4, M1 PAM parental -15, M1 PAM 9 and CHRM1 antagonist -1.
Nc1nc(Nc2ccccc2)nc(NCc2ccccc2)c1[N+](=O)[O-] was read as M1 ag parental 20*, M1 ag -3, CHO-K1 Ca antag -1, M1 PAM parental 15, M1 PAM 3 and CHRM1 antagonist -5.
For CC(OC(=O)[C@@H]1CCCN1C(=O)c1cccs1)C(=O)Nc1cccc([N+](=O)[O-])c1 (stereo partly specified) the results were M1 ag parental 8, M1 ag 5, CHO-K1 Ca antag -9, M1 PAM parental -16, M1 PAM -17 and CHRM1 antagonist 8.

High-throughput results (PubChem)
